Most compounds without a hit are left out; they make up all but 27% or so of the library.
CYP2C19 inhib: blocks human cytochrome P450 2C19; CYP2C19 Supersomes, luciferin-H EGE luminescence, 30 min; inhibition, % at 5 µM; actives 21% (n = 96,000); AID 778;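 active = CYP2C19 inhibition above a set limit at 5 µM in the primary screen, cut at about 50% in these data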;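 note: plate controls were negative control wells for no effect and 2.5 mM tranylcypromine positive control for full effect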
sEH inh: soluble epoxide hydrolase (human) inhibition; recombinant human sEH enzymatic activity assay; inhibition, % at 2 µM; actives 0.34% (n = 91,000); in the data active = inhibition above about 80%
CYP2C9 activ: CYP2C9 (human) activation. activation factor at 5 µM. AID 1024. P11712. recombinant CYP2C9, luciferin-H conversion, luminescence; active compounds read high; factor 1 = untreated enzyme, 0 = blocked. actives 1.4% (n = 96,000);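 active = activation factor of 2 or more for CYP2C9 at a 5 µM dose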;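 note: 0 = sulfaphenazole-blocked wells and 1 = vehicle-only wells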
Target sequence (P11712 whole entry, looked up): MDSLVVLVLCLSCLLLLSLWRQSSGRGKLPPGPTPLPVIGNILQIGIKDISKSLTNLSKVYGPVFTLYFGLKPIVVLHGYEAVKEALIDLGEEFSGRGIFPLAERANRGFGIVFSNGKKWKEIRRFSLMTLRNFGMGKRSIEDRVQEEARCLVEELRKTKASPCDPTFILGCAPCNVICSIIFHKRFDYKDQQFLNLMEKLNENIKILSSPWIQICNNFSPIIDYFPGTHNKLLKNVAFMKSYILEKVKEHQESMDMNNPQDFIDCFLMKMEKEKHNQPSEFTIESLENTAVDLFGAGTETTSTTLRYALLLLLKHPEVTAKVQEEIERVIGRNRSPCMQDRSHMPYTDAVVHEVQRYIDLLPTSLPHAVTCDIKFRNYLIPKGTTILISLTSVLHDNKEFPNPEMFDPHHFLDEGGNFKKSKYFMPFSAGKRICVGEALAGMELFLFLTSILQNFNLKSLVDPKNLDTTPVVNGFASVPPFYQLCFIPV
CYP2C19 activ: cytochrome P450 2C19 (human) activation | activation factor at 5 µM | AID 1025 | 96,000 tested, under 10 active | recombinant CYP2C19, luciferin-H EGE luminescence; active compounds read high; 0 = fully inhibited enzyme, 1 = untreated enzyme | P33261;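 active = activation factor of at least 2 at 5 µM in the primary screen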;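 note: 0 = wells with 2.5 mM tranylcypromine and 1 = vehicle-only wells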
sEH act: increases human soluble epoxide hydrolase activity; P34913; purified human sEH enzymatic activity, activator screen; activation, % at 2 µM; actives 0.04% (n = 91,000); AID 717; in the data active = activation above about 37%
CYP2C9 inh: blocks human cytochrome P450 2C9; P11712; CYP2C9 Supersomes, luciferin-H conversion, luminescence; inhibition, % at 5 µM; actives 20% (n = 96,000); AID 777;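 active = blocking of liver enzyme CYP2C9 beyond about 50% at 5 µM, limit read from the data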
* marks the source's active call; other numbers are inactive results.

Screening Cc1nn(C)c(C(=O)N2CCc3ccccc32)c1Cl returned sEH inh 1 and sEH act 2.
`O=C(CCN1CCc2ccccc2C(c2ccccc2)C1)c1ccc2c(c1)OCCO2` (configuration not stated) gave CYP2C19 inhib 29, sEH inh -1, CYP2C9 activ 0.5, CYP2C19 activ 0.7, sEH act 0 and CYP2C9 inh 55*.
C=CCNC(=O)c1ccccc1NC(=O)c1ccc(Cl)c(S(=O)(=O)Nc2cc(C)ccc2C)c1 was read as CYP2C19 inhib 6, sEH inh 2, CYP2C9 activ 1, CYP2C19 activ 0.9, sEH act 0 and CYP2C9 inh -2.
`O=C1CCCN1Cc1ncnn1-c1ccccc1` gave sEH inh -9 and sEH act 7.
Cc1cc(C(=O)COC(=O)CN(C)S(=O)(=O)c2ccc(Cl)cc2)c(C)n1Cc1cccs1 was read as CYP2C19 inhib 74*, sEH inh 8, CYP2C9 activ 1.1, CYP2C19 activ 0.3, sEH act -7 and CYP2C9 inh -7.
Cc1cc(NC(=O)CSc2n[nH]c(-c3cccs3)n2)no1 was read as CYP2C19 inhib 33, CYP2C9 activ 0.5, CYP2C19 activ 0.7 and CYP2C9 inh 46.
For Cc1cc(N2CC(=O)N(CCc3ccccc3)C(=O)C2)n2ncnc2n1 the results were CYP2C19 inhib -7, sEH inh -18, CYP2C9 activ 1, CYP2C19 activ 1.1, sEH act 12 and CYP2C9 inh 2.
`COc1ccc(-c2nnc3n2N=C(c2ccccc2)CS3)cc1OC` gave CYP2C19 inhib 52*, CYP2C9 activ 0.2, CYP2C19 activ 0.5 and CYP2C9 inh 76*.
`Nn1c(SCc2nc3ccccc3[nH]2)nnc1-c1cccnc1` gave CYP2C19 inhib 30, CYP2C9 activ 0.9, CYP2C19 activ 0.7 and CYP2C9 inh 13.
O=C1C(c2ccc(F)cc2)N(Cc2ccc3c(c2)OCO3)C(=O)CN1C1CCCCC1 (configuration not stated) was read as CYP2C19 inhib 19, sEH inh -12, CYP2C9 activ 0.7, CYP2C19 activ 0.8, sEH act 9 and CYP2C9 inh 33.
`COc1ccc(Cc2nnc(SCC(=O)NCCc3ccccc3)o2)cc1` gave CYP2C19 inhib 44, CYP2C9 activ 0.6, CYP2C19 activ 0.6 and CYP2C9 inh 43.
Screening O=C(Nc1ccccc1)N1CCN(c2nc3ccccc3s2)CC1 returned CYP2C19 inhib 63*, sEH inh -1, CYP2C9 activ 0.4, CYP2C19 activ 0.4, sEH act 3 and CYP2C9 inh 59*.
For CCn1cc(C(=O)OCc2ccccc2)c(=O)c2ccc(C)nc21 the results were CYP2C19 inhib 10, sEH inh 0, CYP2C9 activ 1.1, CYP2C19 activ 0.9, sEH act 1 and CYP2C9 inh -5.
`CCOC(=O)c1c(NC(=O)Cn2nnc3ccccc32)sc2c1CCC(C)C2` (configuration not stated) gave CYP2C19 inhib 61*, CYP2C9 activ 0.1, CYP2C19 activ 0.4 and CYP2C9 inh 88*.
Screening CCOC(=O)CSC1=C(C#N)C(c2ccccc2)C(C(C)=O)=C(C)N1 (configuration not stated) returned CYP2C19 inhib 58*, sEH inh 7, CYP2C9 activ 0.4, CYP2C19 activ 0.4, sEH act -7 and CYP2C9 inh 59*.
Screening Cc1nnc(SCCn2c(N3CC(C)CC(C)C3)nc3c2c(=O)n(C)c(=O)n3C)s1 (configuration not stated) returned CYP2C19 inhib 17, sEH inh -1, CYP2C9 activ 0.8, CYP2C19 activ 0.8, sEH act 5 and CYP2C9 inh 20.
For COC(=O)Cn1cnc2c(C#N)c3n(c2c1=O)CCCCC3 the results were CYP2C19 inhib 14, sEH inh -9, CYP2C9 activ 0.9, CYP2C19 activ 0.9, sEH act 8 and CYP2C9 inh 12.
`COC(=O)C1=C(C)OC(N)=C(C#N)C1c1ccc(OC)c(OC)c1OC` (configuration not stated) gave CYP2C19 inhib 58*, sEH inh 8, CYP2C9 activ 0.5, CYP2C19 activ 0.4, sEH act -8 and CYP2C9 inh 54*.
Screening CC1(C)NC(=O)N(CCOCCSc2ccccc2)C1=O returned CYP2C19 inhib 86*, sEH inh 7, CYP2C9 activ 0.6, CYP2C19 activ 0.1, sEH act -4 and CYP2C9 inh 39.
`Cc1ccc(CN2C(=O)/C(=C3\SC(N4CCOCC4)=NC3=O)c3cc(Br)ccc32)cc1` gave CYP2C19 inhib 2, CYP2C9 activ 0.6, CYP2C19 activ 1 and CYP2C9 inh 41.
`CC1(C)CC(=O)C2=C(C1)N(Cc1cccnc1)C(=O)C2(NC(=O)c1cccnc1)C(F)(F)F` (configuration not stated) gave CYP2C19 inhib 1, sEH inh 0, CYP2C9 activ 1, CYP2C19 activ 1, sEH act 0 and CYP2C9 inh -4.
Screening CCCCCCCCc1nc(=S)[nH][nH]1 returned sEH inh 4 and sEH act -1.
Cc1ccc(S(=O)(=O)NCCOCCNS(=O)(=O)c2ccc(C)cc2)cc1 was read as CYP2C19 inhib 68*, sEH inh -8, CYP2C9 activ 2*, CYP2C19 activ 0.3, sEH act 10 and CYP2C9 inh -101.
`Cc1cc(C(=O)CSc2nnc(-c3ccccc3F)o2)c(C)n1Cc1cccs1` gave CYP2C19 inhib 96*, sEH inh 16, CYP2C9 activ 0.2, CYP2C19 activ 0, sEH act -16 and CYP2C9 inh 78*.
CCOC(=O)C1=C(N)Oc2ccc3ccccc3c2C1c1cccnc1 (configuration not stated) was read as sEH inh -5 and sEH act 10.
COC(=O)c1ccc(/C=N/NC(=O)CC(=O)NC(C)C)cc1 was read as CYP2C19 inhib 6, sEH inh 10, CYP2C9 activ 0.9, CYP2C19 activ 0.9, sEH act -12 and CYP2C9 inh 12.
`COC(=O)C(NC(=O)Nc1ccccc1OC)C(C)C` (configuration not stated) gave CYP2C19 inhib 59*, sEH inh 6, CYP2C9 activ 0.9, CYP2C19 activ 0.4, sEH act -5 and CYP2C9 inh 12.
Cc1ccccc1Nc1nc(-c2sc(NC(=O)c3ccco3)nc2C)cs1 was read as CYP2C19 inhib 29, sEH inh 21, CYP2C9 activ 0.7, CYP2C19 activ 0.7, sEH act -22 and CYP2C9 inh 30.
For O=C(c1n[nH]c(=O)c2ccccc12)N1CCN(C2c3ccccc3-c3ccccc32)CC1 the results were CYP2C19 inhib 68*, sEH inh 5, CYP2C9 activ 0.4, CYP2C19 activ 0.3, sEH act -3 and CYP2C9 inh 64*.
